In the library only some 3.8% were active in any assay of this set; here they are far more common.
ADAM10 inh – ADAM10 inhibition, QFRET primary screen. recombinant ADAM10, EDANS/DABCYL FRET peptide cleavage, 3 h. inhibition, % at 7 µM. 0.62% of 370,000 active. AID 720582;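 active = inhibition above a per-campaign cutoff equal to the mean of compounds falling between control-based bounds plus 3 SD, cut at about 20% in these data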;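 also: 0% = DMSO wells while the 100% control is not disclosed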
Target sequence (O14672 214-748 limits assumed): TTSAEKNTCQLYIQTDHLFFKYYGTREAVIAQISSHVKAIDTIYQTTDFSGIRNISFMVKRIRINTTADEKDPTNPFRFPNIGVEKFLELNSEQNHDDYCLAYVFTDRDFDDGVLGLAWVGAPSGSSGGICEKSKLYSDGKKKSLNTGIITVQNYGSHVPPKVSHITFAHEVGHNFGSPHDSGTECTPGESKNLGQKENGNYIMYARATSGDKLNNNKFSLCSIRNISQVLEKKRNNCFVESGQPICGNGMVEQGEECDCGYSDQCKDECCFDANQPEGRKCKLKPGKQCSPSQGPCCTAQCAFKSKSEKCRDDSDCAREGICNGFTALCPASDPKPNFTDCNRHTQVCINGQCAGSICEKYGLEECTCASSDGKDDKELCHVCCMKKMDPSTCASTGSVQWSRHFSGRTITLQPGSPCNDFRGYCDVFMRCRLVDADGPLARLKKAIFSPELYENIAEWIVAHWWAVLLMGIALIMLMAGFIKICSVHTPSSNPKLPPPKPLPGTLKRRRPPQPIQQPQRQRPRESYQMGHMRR
proKLK7 act – proKLK7 (human) activation, primary screen. activation, % at 7 µM. 0.9% of 370,000 active. purified proKLK7, EDANS-DABCYL substrate fluorescence; 100% is mature enzyme control, 0% vehicle. P49862. AID 652039;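 active = activation above the mean of all tested compounds plus 3 SD, computed per campaign excluding outliers beyond control limits, cut at about 13% in these data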
Ecoli rRNA inh – inhibitors of bacterial rRNA selective over humanized ribosomes | 1.6% of 350,000 active | GFP signal change (wild-type ribosome), % (test concentration not listed) | E. coli WT GFP vs humanized-ribosome RFP mutants, fluorescence, 24 h; stronger effect = lower value; DMSO median 0, no signal -100;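 active = significant combined selectivity score with lowered wild-type GFP, culture density cut under 30%, mutant RFP and density less affected; inactive = any of these conditions unmet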
FGF22 binding – FGF22 (human) thermal shift binding; Q9HCT0; recombinant FGF22 thermal shift, SYPRO orange fluorescence; percent of sucrose octasulfate shift, DMSO zero; activity (Tm shift, normalised), % at 9.99 µM; 1.5% of 340,000 active; AID 651658;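 active = mean Tm shift, scaled 0 neutral to 100 positive control, at about 1.3% or above, every replicate too, limit read from the data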
Target sequence (Q9HCT0 whole entry, looked up): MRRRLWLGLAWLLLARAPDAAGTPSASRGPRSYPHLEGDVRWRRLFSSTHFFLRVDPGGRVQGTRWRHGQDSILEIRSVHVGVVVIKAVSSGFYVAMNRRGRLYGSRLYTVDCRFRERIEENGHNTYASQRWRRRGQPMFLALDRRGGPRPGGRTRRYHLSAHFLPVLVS
ADAM17 inh – ADAM17 inhibition, QFRET primary screen. P78536. recombinant ADAM17, EDANS/DABCYL FRET peptide cleavage. inhibition, % at 6.95 µM. 0.83% of 370,000 active. AID 720648;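 active = inhibition above the mean of compounds lying between control limits plus 3 SD, set per campaign, cut at about 8.5% in these data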;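 also: 0% = DMSO-only wells as the low control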
ADAM10 confirm – human ADAM10 inhibition, confirmation | shares compounds with ADAM10 inh | ADAM10 QFRET peptide cleavage, EDANS fluorescence | inhibition, % at 6.95 µM | 1% of 2,100 active;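 active = inhibition above about 20% chosen separately for each screening run, limit read from the data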;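 also: 0% = DMSO wells and 100% = marimastat wells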
ADAM17 counter – counter-screen for ADAM10 exosite inhibitors: inhibitors of human ADAM17; shares compounds with ADAM10 inh; ADAM17 QFRET peptide cleavage, EDANS fluorescence; inhibition, % at 6.95 µM; 0.5% of 2,100 active; AID 743214;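 active = mean triplicate inhibition above the solvent-only control wells' mean plus 3 SD, cut at about 12% in these data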;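 also: 0% = DMSO wells and 100% = marimastat wells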
ADAM10 ctr – ADAM10 inhibition, counter-screen for ADAM17 exosite hits | shares compounds with ADAM17 inh | recombinant ADAM10, EDANS/DABCYL FRET peptide cleavage, 3 h | inhibition, % at 6.95 µM | 47% of 2,900 active | AID 743256;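 active = mean inhibition over the triplicate runs exceeds the activity threshold set in the earlier primary screen, cut at about 20% in these data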;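 also: 0% = DMSO wells and 100% = marimastat wells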
ADAM17 confirm – confirmation of inhibitors of human ADAM17 | shares compounds with ADAM17 inh | recombinant ADAM17, EDANS/DABCYL QFRET peptide cleavage | inhibition, % at 6.95 µM | 65% of 2,900 active | AID 743257;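 active = mean inhibition across replicates above the hit cutoff set in the primary screen, cut at about 8.5% in these data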;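 also: 0% = DMSO wells and 100% = marimastat wells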
* hit, by the source's call; / = not tested or not shown.

SMILES | ADAM10 inh | proKLK7 act | Ecoli rRNA inh | FGF22 binding | ADAM17 inh | ADAM10 confirm | ADAM17 counter | ADAM10 ctr | ADAM17 confirm
COc1ccccc1NC(=O)N[C@@H]1CC[C@H](CC(=O)N[C@H](C)c2ccccc2)O[C@H]1CO | / | / | 5 | 0 | / | / | / | / | /
CCCN(CC(=O)Nc1cccc(Br)c1)CC(=O)Nc1ccc(F)c(F)c1F | 32* | -1 | / | / | 21* | 2 | 1 | 29* | 15*
C=CCC[C@@H](Cc1ccc(F)cc1)C(=O)OC[C@@H]1CCCN1C(=O)[C@H](CC=C)CC(=O)N[C@H](CO)Cc1ccccc1 | 27* | 1 | -16 | 0 | 9.4* | 0 | 0 | 28* | 12*
S=c1nc(-c2sccc2OCc2ccc(Cl)cc2Cl)[nH][nH]1 | 20* | -1 | -44 | 1 | 11* | 9 | 4 | 10 | 13*
COc1cccc(-c2c(C(=O)N/N=C/c3ccc(C)s3)nnn2-c2nonc2N)c1 | 8 | 2 | -12 | 0 | -5 | / | / | / | /
O=C(Nc1ccc2c(c1)OCO2)N[C@H]1CC[C@@H](CCNC(=O)C2CC2)O[C@@H]1CO | / | / | -1 | 0 | / | / | / | / | /
COCCNC(=O)C[C@H]1C[C@H]2c3cc(N(C)C)ccc3O[C@H]2[C@@H](CO)O1 | / | / | -1 | -1 | / | / | / | / | /
C[C@@H]1CN([C@H](C)CO)C(=O)c2cc(NC(=O)Nc3ccc(F)cc3)ccc2O[C@@H](C)CCCCO[C@H]1CN(C)S(=O)(=O)c1ccc(Cl)cc1 | 32* | 0 | 0 | 0 | 13* | 9 | 4 | 34* | 17*
CN(C)S(=O)(=O)c1cccc(NC(=O)CSc2nc3ccccc3n2-c2ccccc2)c1 | 20* | 0 | / | / | 10* | 7 | 2 | 24* | 13*
Cc1cc(C)cc(-n2c(SC(C)C(=O)NCc3ccc4c(c3)OCO4)nc3ccccc3c2=O)c1 (centres undefined) | 23* | 0 | / | 0 | 11* | 2 | 1 | 19 | 11*
COc1cc(/C=C/c2nc3ccccc3s2)cc(OC)c1O | -22 | -5 | -6 | 0 | -9 | / | / | / | /
C[C@@H]1CN([C@@H](C)CO)C(=O)c2cccc(NC(=O)c3nc4ccccc4s3)c2O[C@@H]1CN(C)Cc1ccc(Oc2ccccc2)cc1 | / | / | 3 | 0 | / | / | / | / | /
COc1ccc(CN(C)C[C@@H]2OCCCC[C@@H](C)Oc3ccc(N(C)C)cc3C(=O)N([C@H](C)CO)C[C@H]2C)cc1 | / | / | 2 | -1 | / | / | / | / | /
CSCCC(NS(=O)(=O)c1cccc(C(F)(F)F)c1)C(=O)N1CCN(C(=O)c2ccco2)CC1 (centres undefined) | -11 | 0 | 1 | 0 | -1 | / | / | / | /
COc1cc(/C=N/NC(=O)COc2ccc(Cl)cc2)ccc1OS(=O)(=O)c1ccc(C)cc1 | 27* | -1 | / | / | 11* | 15 | 4 | 51* | 34*
COc1ccc(OC)c(-c2csc(NC(=O)Cc3cc(OC)c(OC)c(OC)c3)n2)c1 | 6 | -1 | -1 | 0 | -1 | / | / | / | /
CC1CCC2(CC1)NC(=O)N(CC(=O)NCc1ccc(Cl)cc1)C2=O (centres undefined) | -22 | -1 | -8 | 0 | -6 | / | / | / | /
C[C@H]1CN([C@@H](C)CO)C(=O)c2cc(NC(=O)C3CC3)ccc2O[C@H]1CN(C)C | / | / | 4 | 0 | / | / | / | / | /
O=C(CSc1nnc(-c2ccccc2)n1Cc1ccco1)Nc1ccc(OCc2ccccc2)cc1 | 37* | 1 | / | / | 10.0* | 5 | 0 | 21* | 14*
Cc1ccc([C@@H]2CC(=O)[C@@H]3CN(S(=O)(=O)c4ccc(C)cc4)[C@H](c4cccc5ccccc45)C[C@@H]3N2S(=O)(=O)c2ccc(Cl)cc2)cc1 | -6 | 0 | 29 | 0 | -2 | / | / | / | /
C[C@@H]1CN([C@H](C)CO)C(=O)c2cc(-c3ccccc3F)cnc2O[C@@H]1CN(C)C(=O)CN(C)C | / | / | 3 | 0 | / | / | / | / | /
C[C@@H]1CN([C@H](C)CO)C(=O)c2cc(NC(=O)Nc3ccc(C(F)(F)F)cc3)ccc2O[C@H]1CN(C)S(=O)(=O)c1ccccc1 | 28* | 0 | -1 | 0 | 11* | 6 | 3 | 28* | 16*
C[C@@H]1CN([C@H](C)CO)C(=O)c2cccc(NS(=O)(=O)c3ccc(F)cc3)c2O[C@@H]1CN(C)CC1CCCCC1 | / | / | 3 | 0 | / | / | / | / | /
COC(=O)Nc1ccc(S(=O)(=O)N2CCC(Cc3ccccc3)CC2)cc1 | 20* | 0 | / | / | 11* | 7 | 3 | 35* | 14*
CCc1ccc(C2c3[nH]c4ccccc4c3CCN2C(=O)c2cc(C)nn2C)cc1 (centres undefined) | 23* | 0 | / | / | 13* | 7 | 3 | 16 | 10*
SMILES | ADAM10 inh | proKLK7 act | Ecoli rRNA inh | FGF22 binding | ADAM17 inh | ADAM10 confirm | ADAM17 counter | ADAM10 ctr | ADAM17 confirm
O=C(COC(=O)CCCOc1ccc(Cl)cc1Cl)Nc1cccc(Cl)c1 | 23* | 0 | / | / | 13* | 9 | 4 | 38* | 20*
C[C@H](CO)N1C[C@H](C)[C@H](CN(C)Cc2ccc(C(=O)O)cc2)Oc2ncc(C#CCN(C)C)cc2C1=O | / | / | 4 | 0 | / | / | / | / | /
Cc1csc(SCC(=O)Nc2nc(-c3ccccc3)cs2)n1 | 22* | 2 | / | / | 12* | 0 | 1 | 19 | 14*
COc1cc(/C=N/NC(=O)COc2cccc(F)c2)ccc1OS(=O)(=O)c1ccc(C)cc1 | 25* | 0 | -18 | 0 | 13* | 8 | 3 | 24* | 16*
CCOc1ccc(S(=O)(=O)N(CC(=O)Nc2cc(C)on2)Cc2ccccc2Cl)cc1 | 29* | 1 | / | / | 16* | 1 | 1 | 13 | 8
O=C(Nc1ccc(F)c(Cl)c1)c1cc(C2CCCN(S(=O)(=O)c3cccc4cccnc34)C2)on1 (centres undefined) | 25* | 0 | -1 | 0 | 12* | 4 | 2 | 25* | 13*
C[C@H]1CN([C@@H](C)CO)C(=O)c2cccc(NS(=O)(=O)c3ccc(F)cc3)c2O[C@H]1CN(C)Cc1ccc(Cl)c(Cl)c1 | 20* | 0 | -7 | -1 | 9.2* | 5 | 1 | 28* | 15*

Source: PubChem BioAssay
